Out of some 5,500 compounds screened, about 2,000 (36%) were called active. Another 18% or so got no clear call; they are omitted. Cut-off read from the data, not from the text of the source: active = normalized growth mostly below about 0.91 (no sharp cut-off); inconclusive = no clear call, values can overlap the other calls; inactive = mostly above about 0.92. Some of the results follow.
Experiment: chemical genetic growth profiling, strain panel (AID 1159580);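 note: tested at 20 µM; growth read once vehicle control cultures reached saturation at 30 °C; 1 = growth at the plate median or of vehicle wells; lower values mean less growth of the strain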
Conditions: S. cerevisiae deletion strains, growth OD

Measured: normalized growth

CCOC(=O)CNc1ccc(Cl)c(Cl)c1
inactive: locus YAL013W, strain DEP1, active compounds read low 0.949 | locus YBR229C, strain ROT2, active compounds read low 0.969 | locus YCL061C, strain MRC1, active compounds read low 0.977 | locus YDL101C, strain DUN1, active compounds read low 0.974 | locus YDR150W, strain NUM1, active compounds read low 0.967 | locus YEL061C, strain CIN8, active compounds read low 0.986 | locus YGR078C, strain PAC10, active compounds read low 0.958 | locus YGR229C, strain SMI1, active compounds read low 0.998 | locus YHR030C, strain SLT2, active compounds read low 0.746 | locus YHR087W, strain rtc3, active compounds read low 0.978 | locus YJL187C, strain SWE1, active compounds read low 0.973 | locus YJR043C, strain POL32, active compounds read low 0.974 | locus YJR075W, strain HOC1, active compounds read low 0.927 | locus YLR039C, strain RIC1, active compounds read low 0.971 | locus YLR058C, strain SHM2 (second series), active compounds read low 0.97 | locus YLR085C, strain ARP6, active compounds read low 0.876 | locus YLR262C, strain YPT6, active compounds read low 0.975 | locus YML094W, strain GIM5, active compounds read low 0.973 | locus YMR219W, strain ESC1, active compounds read low 0.974 | locus YMR263W, strain SAP30, active compounds read low 0.946 | locus YMR307W, strain GAS1, active compounds read low 0.986 | locus YNL153C, strain GIM3, active compounds read low 0.962 | locus YNL298W, strain CLA4 (second series), active compounds read low 0.931 | locus YNL322C, strain KRE1, active compounds read low 0.971 | locus YNR030W, strain Alg12, active compounds read low 0.995 | locus YPL055C, strain LGE1, active compounds read low 0.87 | locus YPL241C, strain CIN2, active compounds read low 1 | locus YPR135W, strain CTF4, active compounds read low 0.906
